We go through 60 compounds from PubChem BioAssay (Tox21).

The target in test [1] is Acetylcholinesterase (Homo sapiens) (UniProt P22303). In words: Acetylcholinesterase (AChE) small molecule antagonists: colormetric cell-based qHTS assay (AID 1347395). Also: nearly all actives have a fitted effect of over 30% in size. Also: potency is read from the fitted curve at half-maximal effect. In a few lines: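 Cells (SH-SY5Y, 2,000 per well) are seeded and left overnight at 37 C. Compound is added for 30 min, then DTNB and acetylthiocholine for a further 90 min at 37 C before absorbance-based thiocholine detection.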
Acetylcholinesterase (Homo sapiens), sequence (P22303 whole entry, looked up): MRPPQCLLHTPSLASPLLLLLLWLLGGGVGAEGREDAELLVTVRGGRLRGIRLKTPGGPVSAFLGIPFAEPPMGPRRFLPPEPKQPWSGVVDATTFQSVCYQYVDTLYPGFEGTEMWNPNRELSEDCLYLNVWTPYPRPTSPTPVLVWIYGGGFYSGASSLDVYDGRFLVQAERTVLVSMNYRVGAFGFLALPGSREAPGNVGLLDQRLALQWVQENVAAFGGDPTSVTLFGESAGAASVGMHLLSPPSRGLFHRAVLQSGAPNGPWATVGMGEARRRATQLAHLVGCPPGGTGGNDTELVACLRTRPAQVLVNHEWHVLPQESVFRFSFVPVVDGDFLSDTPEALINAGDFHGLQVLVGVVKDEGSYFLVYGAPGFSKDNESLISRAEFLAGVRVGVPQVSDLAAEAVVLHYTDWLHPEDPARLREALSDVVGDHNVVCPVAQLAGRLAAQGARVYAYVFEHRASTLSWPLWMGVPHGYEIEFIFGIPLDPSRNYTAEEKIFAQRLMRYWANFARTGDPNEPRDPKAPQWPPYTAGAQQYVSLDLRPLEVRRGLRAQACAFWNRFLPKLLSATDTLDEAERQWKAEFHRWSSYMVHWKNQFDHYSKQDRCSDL
In general terms: In qHTS, concentration-response curves come from the screen itself.

Test [2] has the same target. In words: Acetylcholinesterase (AChE) small molecule antagonists: enzyme-based qHTS assay (AID 1347397). Also: nearly all actives have a fitted effect of over 55% in size. Also: potency is read from the fitted curve at half-maximal effect. The settings on record: Potency: AChE enzyme activity inhibition; outcome: AChE enzyme activity inhibition. In a few lines: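 Compound or DMSO vehicle was pin-transferred onto recombinant human AChE (50 mU/mL as dispensed) and left 30 min at room temperature. Acetylthiocholine with DTNB then started the reaction, read colorimetrically 10 min later.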

The target is the same in test [3]. In words: Acetylcholinesterase (AChE) small molecule antagonists: fluorescence cell-based qHTS assay (AID 1347398). Also: nearly all actives have a fitted effect of over 50% in size. Also: potency is read from the fitted curve at half-maximal effect. The settings on record: Potency: AChE activity; outcome: AChE activity. In a few lines: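 Using neuroblastoma SH-SY5Y cells as the enzyme source, test chemicals are preincubated 30 min at 37 C; AChE-driven acetylthiocholine cleavage is then quantified by thiocholine-dependent Thiolite Green fluorescence after 40 min at room temperature.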

For test [4] the target is unchanged. The test is described as follows: Acetylcholinesterase (AChE) small molecule antagonists: enzyme-based qHTS assay with human liver microsomes (AID 1347399). Also: nearly all actives have a fitted effect of over 60% in size. The settings on record: Potency: qHTS inhibition; outcome: qHTS inhibition. In a few lines:
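Recombinant human AChE (50 mU/mL in the enzyme mix) and human liver microsomes (0.25 mg/mL final) were preincubated with compound and NADPH (0.25 mg/mL final) for 30 min at 37 C. Acetylthiocholine/DTNB was then added; thiocholine was read colorimetrically after 10 min at room temperature.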

The structures appear in SMILES notation. Unmarked numbers belong to inactive results. Records with an inconclusive call do not appear. Calls of active or inactive are those of the source. Calls follow the shape of the full dose curve.
% is scaled to controls: 0 for no effect and ±100 for the full control effect.

On to `O=C1c2ccccc2C(=O)c2c(O)c(O)cc(O)c21`, for which the Potency result in test [1], in test [2], in test [3] and in test [4] was “inactive” each time.

As to `O=C(c1ccccc1)c1ccc(O)c(O)c1O`, the Potency result in test [1], in test [2], in test [3] and in test [4] was “inactive” each time.

On to `C=COCC1CCC(CO)CC1` (stereo not given), for which the Potency result in test [1], in test [2], in test [3] and in test [4] was “inactive” each time.

Turning to `CN(C)c1ccc(N=NS(=O)(=O)O)cc1`, the Potency entry in test [1], in test [2], in test [3] and in test [4] was “inactive” in each case.

For `O=c1[nH]nnc2ccccc12`, the Potency entry in test [1], in test [2], in test [3] and in test [4] was “inactive” in each case.

As to `CCC(C)(C)C`, the Potency result in test [1], in test [2], in test [3] and in test [4] was “inactive” each time.

For the compound `CCC(C)(C)C1CCC(OC)CC1` (stereo not given), the Potency result in test [1], in test [2], in test [3] and in test [4] was “inactive” throughout.

Regarding `CCc1c(C(=O)NN2CCCCC2)nn(-c2ccc(Cl)cc2Cl)c1-c1ccc(Br)cc1`, the Potency result in test [1], in test [2], in test [3] and in test [4] was “inactive” in each case.

With `CCOC(=O)CC(CC(=O)OCC)(OC(C)=O)C(=O)OCC`, the Potency result in test [1], in test [2], in test [3] and in test [4] was “inactive” in each case.

In the case of `C=CCCCCCCCCC(=O)OCC`, the Potency entry in test [1], in test [2], in test [3] and in test [4] was “inactive” each time.

Regarding `COC(=O)c1ccc(C(=O)O)cc1`, the Potency result in test [1], in test [2], in test [3] and in test [4] was “inactive” throughout.

As for `CC[C@H](C)COC(=O)/C=C/c1ccc(N=Cc2ccc(OC)cc2)cc1`, the Potency entry in test [1], in test [2], in test [3] and in test [4] was “inactive” in each case.

Consider `CCCOCC(C)O` (stereo not given), for which the Potency result in test [1], in test [2], in test [3] and in test [4] was “inactive” each time.

In the case of `CC1=C(C)S(=O)(=O)CCS1(=O)=O`, the Potency result in test [1], in test [2], in test [3] and in test [4] was “inactive” in each case.

As for `C=Cc1ccc(O)c(OC)c1`, the Potency result in test [1], in test [2], in test [3] and in test [4] was “inactive” throughout.

For the compound `C=C(C)C(=O)O`, the Potency entry in test [1], in test [2], in test [3] and in test [4] was “inactive” each time.

`NNC(=O)CP(=O)(c1ccccc1)c1ccccc1`: the Potency entry in test [1], in test [2], in test [3] and in test [4] was “inactive” throughout.

As to `C#C[C@]1(O)CC[C@H]2[C@@H]3CCC4=Cc5oncc5C[C@]4(C)[C@H]3CC[C@@]21C`, the Potency result in test [1], in test [2], in test [3] and in test [4] was “inactive” in each case.

As to `CCCCC(CC)COP(=O)(O)OCC(CC)CCCC` (stereo not given), the Potency entry in test [1], in test [2], in test [3] and in test [4] was “inactive” throughout.

As for `CCCCCCCC/C=C\CCCCCCCC(=O)OC`, the Potency entry in test [1], in test [2], in test [3] and in test [4] was “inactive” in each case.

With `N#Cc1ccccc1`, the Potency entry in test [1], in test [2], in test [3] and in test [4] was “inactive” each time.

Take `CC(=O)NCCCCCC(=O)O`: the Potency result in test [1], in test [2], in test [3] and in test [4] was “inactive” each time.

As to `Cc1ncc([N+](=O)[O-])n1C`, the Potency result in test [1], in test [2], in test [3] and in test [4] was “inactive” throughout.

As to `O=C(O)c1ccccc1[N+](=O)[O-]`, the Potency result in test [1], in test [2], in test [3] and in test [4] was “inactive” in each case.

On to `CC1=C(C(=O)OC(C)C)C(c2cccc([N+](=O)[O-])c2)C(C(=O)OC2CN(C(c3ccccc3)c3ccccc3)C2)=C(N)N1` (stereo not given), for which the Potency entry in test [1], in test [2], in test [3] and in test [4] was “inactive” each time.

`C=C(C)C(=O)OCCOc1ccccc1`: the Potency entry in test [1], in test [2], in test [3] and in test [4] was “inactive” in each case.

With `CCOc1c(N2CCOCC2)cnn(C)c1=O`, the Potency result in test [1], in test [2], in test [3] and in test [4] was “inactive” each time.

For `O=C1c2ccccc2C(=O)N1CCl`, the Potency entry in test [1], in test [2], in test [3] and in test [4] was “inactive” in each case.

On to `Nc1ccn([C@@H]2O[C@H](CO)[C@@H](O)C2O)c(=O)n1` (stereo not given in full), for which the Potency entry in test [1], in test [2], in test [3] and in test [4] was “inactive” in each case.

For the compound `NC1CCCCC1`, the Potency entry in test [1], in test [2], in test [3] and in test [4] was “inactive” each time.

Consider `COC(C)CCO` (stereo not given), for which the Potency entry in test [1], in test [2], in test [3] and in test [4] was “inactive” each time.

Take `O=c1[nH]c2cc(C(F)(F)F)c(N3CCOCC3)cc2n(CP(=O)(O)O)c1=O`: the Potency entry in test [1], in test [2], in test [3] and in test [4] was “inactive” each time.

For `C=CCCCCCCCC`, the Potency result in test [1], in test [2], in test [3] and in test [4] was “inactive” throughout.

As for `CCOC(OCC)OCC`, the Potency result in test [1], in test [2], in test [3] and in test [4] was “inactive” in each case.

As for `COC(=O)CCS`, the Potency entry in test [1], in test [2], in test [3] and in test [4] was “inactive” each time.

For the compound `CC(c1cc(C(C)(C)C)cc(C(C)(C)C)c1O)c1cc(C(C)(C)C)cc(C(C)(C)C)c1O`, the Potency entry in test [1], in test [2], in test [3] and in test [4] was “inactive” throughout.

As to `O=C(CCCl)NCc1ccccc1`, the Potency entry in test [1], in test [2], in test [3] and in test [4] was “inactive” throughout.

As for `COC(=O)CC(C)CCC=C(C)C` (stereo not given), the Potency result in test [1], in test [2], in test [3] and in test [4] was “inactive” in each case.

For `CCCCCCC(O)CCOC(C)=O` (stereo not given), the Potency result in test [1], in test [2], in test [3] and in test [4] was “inactive” in each case.

Take `CC(=O)Oc1ccc(C2(c3ccc(OC(C)=O)cc3)C(=O)Nc3ccccc32)cc1`: the Potency entry in test [1], in test [2], in test [3] and in test [4] was “inactive” throughout.

As to `Cc1ccccc1C(N)=O`, the Potency result in test [1], in test [2], in test [3] and in test [4] was “inactive” in each case.

Turning to `Nc1nc2ncc(CNc3ccc(C(=O)N[C@@H](CCC(=O)O)C(=O)O)cc3)nc2c(=O)[nH]1`, the Potency entry in test [1], in test [2], in test [3] and in test [4] was “inactive” throughout.

Take `O=C(O)CCc1ccccc1`: the Potency entry in test [1], in test [2], in test [3] and in test [4] was “inactive” in each case.

Regarding `CCCC(=O)OC`, the Potency entry in test [1], in test [2], in test [3] and in test [4] was “inactive” in each case.

Take `CCCCCCCCOc1ccccc1C(=O)Nc1ccc(C(=O)OCC[N+](C)(CC)CC)cc1`: the values for the Potency in test [1], in test [2] and in test [3] were 24.5 µM (active), 38.9 µM (active) and 12.3 µM (active), respectively. In test [4], the Potency result was “inactive”.

Regarding `C/C=C(\C)C(C)=O`, the Potency result in test [1], in test [2], in test [3] and in test [4] was “inactive” each time.

Turning to `COc1ccc(-c2coc3cc(O)cc(O)c3c2=O)cc1`, the Potency entry in test [1], in test [2], in test [3] and in test [4] was “inactive” in each case.

Turning to `O=[N+]([O-])c1cccc(S(=O)(=O)O)c1`, the Potency result in test [1], in test [2], in test [3] and in test [4] was “inactive” throughout.

With `NCCNCCN`, the Potency entry in test [1], in test [2], in test [3] and in test [4] was “inactive” each time.

`COCCOCCOCCOC`: the Potency entry in test [1], in test [2], in test [3] and in test [4] was “inactive” throughout.

For the compound `C[C@H]1[C@H]2CC[C@H]3[C@@H]4CC=C5C[C@@H](N(C)C)CC[C@]5(C)[C@H]4CC[C@]23CN1C`, the Potency entry in test [1], in test [2], in test [3] and in test [4] was “inactive” each time.

Regarding `CCC(C)c1cc([N+](=O)[O-])cc([N+](=O)[O-])c1OC(=O)OC(C)C` (stereo not given), the Potency entry in test [1], in test [2], in test [3] and in test [4] was “inactive” throughout.

On to `O=C1Cc2cc(Cl)ccc2N1`, for which the Potency result in test [1], in test [2], in test [3] and in test [4] was “inactive” in each case.

As to `CN(C/C=C/C#CC(C)(C)C)Cc1cccc2ccccc12`, the Potency entry in test [1], in test [2], in test [3] and in test [4] was “inactive” throughout.

Consider `CC(C)(C)C(=O)CC(=O)C(C)(C)C`, for which the Potency result in test [1], in test [2], in test [3] and in test [4] was “inactive” in each case.

In the case of `CC(C)CCCCCCN`, the Potency result in test [1], in test [2], in test [3] and in test [4] was “inactive” in each case.

As to `CCCCCCCCCCCCCCCCI`, the activity, negative = inhibition in test [1] was 1.24% [at 23.6 µM]. Besides, the activity change, negative = inhibition in test [2] is 1.36% [at 23.6 µM]; in test [3] it was 3.93% [at 23.8 µM]; in test [4], 0.294% [at 23.6 µM].

Regarding `CCCCC(C=O)CC` (stereo not given), the Potency entry in test [1], in test [2], in test [3] and in test [4] was “inactive” each time.

Consider `CCOc1cc(NC(C)=O)ccc1C(=O)OC`, for which the Potency result in test [1], in test [2], in test [3] and in test [4] was “inactive” throughout.

On to `CNC(=S)NN`, for which the Potency result in test [1], in test [2], in test [3] and in test [4] was “inactive” each time.
